Drawing on PubChem BioAssay AID602393 (Broad Institute, 2012), this text covers reporter increase for 84 compounds.

The campaign covered roughly 350,000 compounds. About 7,000 (2%) were called active. The sample holds actives, similar compounds and a random draw of the others, so the mix is not that of the screen. No stated cut-off is given here; in the data, active means activation above about 40%; inconclusive means no clear call, values can overlap the other calls; inactive means below that.

The nature of the assay: raisers of Bmi1 knock-in reporter signal – mouse ES cells, Bmi1 luciferase knock-in, single point, esBAF inhibitor project, primary screen (AID 602393).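 Further: 0% = median of the plate's neutral control wells and 100% = double that signal; a rise in the Bmi1 reporter signal indicates esBAF inhibition.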 The conditions noted are these: 24 h, at 12.5 µM, active compounds read high, 100% = twice the neutral-well signal.
For the compound `C[C@@H]1CN([C@@H](C)CO)C(=O)c2cc(NS(=O)(=O)c3ccccc3)ccc2O[C@@H](C)CCCCO[C@H]1CN(C)S(=O)(=O)c1cccs1`, the reporter increase was -5.79% (inactive).

Regarding `COc1ccc(NC(=O)Nc2ccc3c(c2)C(=O)N([C@H](C)CO)C[C@@H](C)[C@H](CN(C)C(=O)Cc2ccccc2)OCCCC[C@H](C)O3)cc1`, the reporter increase was 15.2% (inactive).

Regarding `Cc1c(C(=O)N2CCCc3ccccc32)sc2nc(-c3ccccc3)cn12`, the reporter increase is 69.3% (active).

For the compound `COc1ccc(C(=O)Nc2ccnn2C2CCN(Cc3ccncc3)CC2)cc1`, the reporter increase is 4.74% (inactive).

As to `CCCNC(=S)N1CCC(NC(=O)c2ccc(OC)cc2)CC1`, the reporter increase was 4.39% (inactive).

In the case of `O=C(Nc1ncccc1O)c1ccc(C(=O)c2ccccc2)cc1`, the reporter increase was 21.1% (inactive).

With `C[C@H](CO)N1C[C@H](C)[C@@H](CN(C)C)Oc2cc(C#Cc3ccccc3)ccc2S1(=O)=O`, the reporter increase was -3.93% (inactive).

Take `COc1ccccc1Nc1ncc(C(C)=O)c(C)n1`: the reporter increase was 43.9% (active).

In the case of `COc1ccc(/C=N/OCc2ccccc2C#N)c(OC)c1`, the reporter increase is 82.2% (active).

With `O=C(NC(Cc1c[nH]c2ccccc12)C(=O)N/N=C/c1ccc(Br)cc1)c1cccs1` (centres undefined), the reporter increase was 4.44% (inactive).

On to `CCN1[C@@H]2Cn3c(ccc(-c4cccnc4)c3=O)[C@H]1[C@@H](C(=O)NC1CCCCC1)[C@@H]2CO`, for which the reporter increase was -4.32% (inactive).

On to `CCc1cc2c(=O)c(-c3nc4ccccc4n3C)c(CCCC(=O)O)oc2cc1OC(=O)C(C)(C)C`, for which the reporter increase was 6.89% (inactive).

In the case of `C[C@H](O)C#Cc1cnc2c(c1)C(=O)N([C@@H](C)CO)C[C@@H](C)[C@@H](CN(C)C(=O)Cc1ccccn1)O2`, the reporter increase is -2.01% (inactive).

As for `COc1ccc(CN(C)C[C@@H]2OCCCC[C@H](C)Oc3ccc(NS(=O)(=O)c4ccc(F)cc4)cc3C(=O)N([C@@H](C)CO)C[C@@H]2C)cc1`, the reporter increase is -7.82% (inactive).

Regarding `COc1cccc(/C(C)=N/Nc2ncc(Cl)cc2Cl)c1`, the reporter increase was 54% (active).

`C[C@H]1CN([C@@H](C)CO)C(=O)c2cc(C3=CCCC3)cnc2O[C@H]1CN(C)C(=O)Nc1ccc(F)cc1`: the reporter increase was -1.8% (inactive).

With `COCCNC(=O)C[C@H]1CC[C@H]2[C@H](COc3ccc(NC(=O)C4CCOCC4)cc3C(=O)N2C)O1`, the reporter increase was 2.05% (inactive).

On to `O=C(NCCc1ccc2c(c1)OCCO2)c1cc2ccccc2o1`, for which the reporter increase is 24.4% (inactive).

For `COC(=O)c1ccc(/C=C/c2c(-c3ccc(OC)cc3)sc3ccccc23)cc1`, the reporter increase was 0.121% (inactive).

Take `C[C@@H]1CCCCO[C@H](CN(C)C(=O)Cc2ccccc2)[C@H](C)CN([C@H](C)CO)C(=O)c2cc(NS(=O)(=O)c3cn(C)cn3)ccc2O1`: the reporter increase was 5.86% (inactive).

`CN(c1ccccc1)S(=O)(=O)c1cccc(NC(=O)Cc2ccc(Cl)cc2)c1`: the reporter increase was -11.6% (inactive).

With `Cc1cc(C)cc(NC(=O)NC2CCCCCCC2)c1`, the reporter increase is 15.2% (inactive).

In the case of `CO[C@@H]1CC[C@@H]2CCOc3ccc(C#N)cc3C(=O)N(C)C[C@H](c3ccccc3)CC(=O)N(C)C[C@H]1O2`, the reporter increase is -4.55% (inactive).

In the case of `C[C@H](CO)N1C[C@H](C)[C@H](CN(C)S(C)(=O)=O)Oc2c(NC(=O)Nc3cccc4ccccc34)cccc2C1=O`, the reporter increase was -0.771% (inactive).

Take `CS(=O)(=O)N1C[C@@H](O)COC[C@@H]2O[C@H](CC(=O)NC3Cc4ccccc4C3)CC[C@H]21`: the reporter increase was -3.82% (inactive).

Turning to `Cc1nn(Cc2ccc(Cl)c(Cl)c2)c(C)c1NC(=O)c1cc(C2CC2)on1`, the reporter increase is 7.59% (inactive).

As to `CCN(CC)c1ccc(C(=O)OCC(=O)c2ccco2)cc1`, the reporter increase is 69.5% (active).

As to `CC(C)NC(=O)N(C)C[C@@H]1Oc2cc(C#C[C@H](C)O)ccc2S(=O)(=O)N([C@@H](C)CO)C[C@H]1C`, the reporter increase is 0.093% (inactive).

Consider `C/C=C/c1cnc2c(c1)C(=O)N([C@H](C)CO)C[C@H](C)[C@@H](CN(C)S(=O)(=O)c1ccccc1F)O2`, for which the reporter increase was 0.934% (inactive).

In the case of `CC(C)NC(=O)N[C@@H]1CC[C@H](CC(=O)NCCN2CCCC2)O[C@@H]1CO`, the reporter increase was -2.08% (inactive).

With `Cc1ccc2nc(Nc3ccccc3)cc(C)c2c1`, the reporter increase is 48.3% (active).

On to `C[C@H]1CN([C@@H](C)CO)C(=O)c2cc(C3=CCCCC3)cnc2O[C@H]1CN(C)Cc1ccncc1`, for which the reporter increase is -11.9% (inactive).

As for `CCS(=O)(=O)Nc1ccc2c(c1)C(=O)N(C)[C@@H]1CC[C@H](CC(=O)N3CCCCC3)O[C@@H]1CO2`, the reporter increase was -2.06% (inactive).

For `O=C(O)C1CC=CCC1C(=O)NCCc1ccccc1` (centres undefined), the reporter increase is -11% (inactive).

Take `COc1ccccc1-c1nnc(SCC(=O)Nc2ccccc2)o1`: the reporter increase was 50.9% (active).

Take `CNC[C@@H]1Oc2ccc(NS(=O)(=O)c3c(C)noc3C)cc2CC(=O)N([C@@H](C)CO)C[C@@H]1C`: the reporter increase was 1.22% (inactive).

For the compound `O=C(C[C@H]1CC[C@@H](NC(=O)c2ccccc2)[C@@H](CO)O1)NCc1ccncn1`, the reporter increase is -3.6% (inactive).

Consider `CCCNC(=O)Nc1ccc2c(c1)C(=O)N(C)C[C@H](OC)[C@H](C)CN(Cc1cccnc1)[C@@H](C)CO2`, for which the reporter increase is -1.39% (inactive).

Consider `O=C(NCCc1ccc(Cl)cc1)c1cccc(N2CCCC2=O)c1`, for which the reporter increase was 54.9% (active).

For `COc1ccccc1Cc1nc(-c2ccc(C)cc2)no1`, the reporter increase was 46.3% (active).

Take `C[C@H]1CN([C@@H](C)CO)C(=O)c2cc(-c3ccccc3F)cnc2O[C@@H]1CN(C)C(=O)C1CCCCC1`: the reporter increase is -0.372% (inactive).

On to `CO[C@@H]1CN(C)C(=O)c2cc(NC(=O)C3CC3)ccc2OC[C@H](C)N(Cc2ccc(F)cc2)C[C@@H]1C`, for which the reporter increase is -2.84% (inactive).

Turning to `CC(=O)Nc1cccc(NC(=O)c2ccc3c(c2)CCN3S(C)(=O)=O)c1`, the reporter increase was 2.43% (inactive).

`Cc1ccn2c(-c3csc(Nc4ccc(C(=O)O)cc4)n3)c(C)nc2c1`: the reporter increase is 3.65% (inactive).

Consider `CCCCc1nc2cc(C(=O)NCCc3cnn(C)c3)ccc2o1`, for which the reporter increase was 31.5% (inactive).

As to `CCc1c(C)nc2cc(C)[nH]n2c1=O`, the reporter increase is -4.73% (inactive).

For the compound `O=C(c1cccc([N+](=O)[O-])c1)N1CCN(C(=O)c2ccco2)CC1`, the reporter increase was -1.81% (inactive).

For `CN(C)CC(=O)N[C@@H]1CC[C@H](CC(=O)NCc2ccc(Cl)cc2)O[C@H]1CO`, the reporter increase was 2.07% (inactive).

Turning to `CC(C)(C)c1ccc(C(=O)NNC(=O)Cc2ccccc2)cc1`, the reporter increase is 49% (active).

With `O=c1oc(-c2ccco2)nc2sc3c(c12)CCCCC3`, the reporter increase is 57.3% (active).

As to `CCCN(CC1CC1)C(=S)NC(=O)c1ccccc1Br`, the reporter increase is -4.35% (inactive).

With `CCc1ccccc1NC(=O)c1cc(-c2ccc3c(c2)OCO3)on1`, the reporter increase is 43.8% (active).

For `O=C(NCCCc1ccccc1)c1cc(COc2c(F)cccc2F)on1`, the reporter increase was 17.5% (inactive).

As for `CCNC(=O)C[C@@H]1CC[C@@H]2[C@@H](COc3ccc(NC(=O)c4cccc(C(F)(F)F)c4)cc3C(=O)N2C)O1`, the reporter increase is 3.63% (inactive).

For `O=C(CN1CCN(c2ccccc2F)CC1)c1ccc2c(c1)OCO2`, the reporter increase is 14.1% (inactive).

As for `N#CNC1=NCN(CCc2ccccc2)CN1`, the reporter increase was -7.73% (inactive).

On to `Cc1cccc(NC(=O)COc2ccccc2C)n1`, for which the reporter increase is 44.4% (active).

Consider `COc1ccc(S(=O)(=O)Nc2cccc3c2O[C@@H](CN(C)S(=O)(=O)c2ccccc2)[C@@H](C)CN([C@@H](C)CO)C3=O)cc1`, for which the reporter increase is 1.5% (inactive).

For `C[C@@H]1CN([C@H](C)CO)C(=O)c2c(c3ccccc3n2C)-c2ccccc2CO[C@H]1CN(C)C(=O)c1ccncc1`, the reporter increase was 1.87% (inactive).

`CC(C)NC(=O)N(C)C[C@H]1OCCCC[C@@H](C)Oc2ccc(NS(C)(=O)=O)cc2C(=O)N([C@H](C)CO)C[C@H]1C`: the reporter increase was -1.04% (inactive).

Regarding `COc1ccccc1-c1sc2ccccc2c1-c1ccc(C(C)=O)cc1`, the reporter increase was 34.4% (inactive).

In the case of `COCC(=O)N1C[C@H]2[C@@H](c3ccccc31)[C@@H](CO)N2Cc1ccccc1`, the reporter increase was -3.85% (inactive).

In the case of `COC(=O)C[C@H]1CC[C@H](NC(=O)c2ccccc2)[C@@H](CO)O1`, the reporter increase is -1.98% (inactive).

Take `CCOC(=O)c1cc2n(c1C)-c1ccccc1C2=O`: the reporter increase is 47.8% (active).

Regarding `O=C(C[C@H]1C=C[C@H](NC(=O)C2CCC2)[C@H](CO)O1)NCCCN1CCOCC1`, the reporter increase was 1% (inactive).

As to `CSc1ccccc1-c1nnc(-c2ccc(Cl)cc2)o1`, the reporter increase is 67.2% (active).

With `CCN(CC)C(=O)C1=C(C)N(Cc2ccc(OC)cc2)C(=O)C(CC(=O)NCc2ccco2)C1` (centres undefined), the reporter increase is -3.89% (inactive).

Regarding `O=C(NCC[C@@H]1CC[C@@H](NC(=O)Nc2cc(F)ccc2F)[C@H](CO)O1)Nc1ccc(Cl)cc1`, the reporter increase was 38.7% (inactive).

In the case of `O=C(Nc1ccccc1N1CCOCC1)c1csc2c1CCCC2`, the reporter increase was 2.6% (inactive).

Turning to `Cc1ccc(-n2c(SCC(=O)N3CCC(C(=O)O)CC3)nc3ccccc3c2=O)cc1C`, the reporter increase is 42% (active).

With `C[C@@H]1CN([C@H](C)CO)S(=O)(=O)c2ccc(C#CC3CCCC3)cc2O[C@@H]1CN(C)Cc1ccccc1C(=O)O`, the reporter increase is -3.9% (inactive).

As for `COc1cccc(S(=O)(=O)N(C)C[C@@H]2Oc3cc(C4=CCCCC4)ccc3S(=O)(=O)N([C@H](C)CO)C[C@H]2C)c1`, the reporter increase was -4.77% (inactive).

Take `O=C(C[C@H]1C=C[C@@H](NC(=O)c2cnccn2)[C@H](CO)O1)NCc1ccccc1F`: the reporter increase was -1.5% (inactive).

For `O=C(c1cc(-c2ccc(O)cc2)on1)N1CCOCC1`, the reporter increase is -6.48% (inactive).

`CCOC(OCC)c1ccc(/C=C\c2nccc(N)n2)cc1`: the reporter increase is 46.6% (active).

Take `C[C@H](O)C#Cc1ccc2c(c1)O[C@H](CN(C)C)[C@@H](C)CN([C@H](C)CO)S2(=O)=O`: the reporter increase is -3.76% (inactive).

For `CCc1ccc(NC(=O)Nc2ccncc2)cc1`, the reporter increase is 19.8% (inactive).

For `COc1ccc(C(=O)COC(=O)CN2C(=O)C3CC=CCC3C2=O)c(OC)c1` (centres undefined), the reporter increase is -4.47% (inactive).

Take `Cc1ccc(NC(=O)c2ccc(Oc3ncccn3)cc2)cc1`: the reporter increase is 34% (inactive).

For the compound `Cc1cccc(C)c1NC(=O)COC(=O)c1ccccc1O`, the reporter increase is 0.59% (inactive).

Regarding `CO[C@H]1CN(C)C(=O)c2ccc(NC(=O)c3cc(C)on3)cc2OC[C@H](C)N(C)C[C@H]1C`, the reporter increase was -3.45% (inactive).

For `CC=Cc1ccc2n(c1=O)C[C@@H]1[C@@H](CO)[C@H](C(=O)NCCCN3CCOCC3)[C@H]2N1Cc1cocn1` (mixture of isomers), the reporter increase is -2.98% (inactive).

On to `CC(=O)c1cc(C#N)c(SCC(=O)C(C)(C)C)nc1C`, for which the reporter increase is 50.6% (active).

Take `O=C(c1ccncc1)N1C[C@H]2[C@@H](c3ccccc31)[C@H](CO)N2Cc1ccc(F)cc1`: the reporter increase is -3.53% (inactive).
